Laboratory results reported in PMC9911399, “Two distinct binding modes provide the RNA-binding protein RbFox with extraordinary sequence specificity”.
Positions count from the first letter of the chain named. Whole data set: some 16,000 sequences, median “ka relative to ugcaugu” near 0.0091, cut for the highest 2% near 0.032. The list comes from a sample in which the highest values are over-represented; it also holds similar and randomly drawn sequences.

T1: RBFOX1 RRM (Homo sapiens, UniProt Q9NWB1 109-208)
T1 sequence: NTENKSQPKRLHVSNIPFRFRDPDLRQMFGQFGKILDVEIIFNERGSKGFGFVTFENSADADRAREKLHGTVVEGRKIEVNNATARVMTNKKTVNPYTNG

B1: UUUCUAU (DNA:RNA)
RNA: GGGAGACCGGAAUUCAGAUUGUCCUUUCUAUUUAAAUCCCGUCGUAGCCACCA
DNA 1: CAATCTGAATTCCGGTCTCCC
DNA 2: TGGTGGCTACGACGGGATT
B2: UGCAUCU (DNA:RNA)
RNA: B1 RNA with U26G, U27C, C28A, A30C
DNA 1: CAATCTGAATTCCGGTCTCCC
DNA 2: TGGTGGCTACGACGGGATT
B3: AUCCGAU (DNA:RNA)
RNA: B1 RNA with U25A, U27C, U29G
DNA 1: CAATCTGAATTCCGGTCTCCC
DNA 2: TGGTGGCTACGACGGGATT
B4: ACAACUC (DNA:RNA)
RNA: GGGAGACCGGAAUUCAGAUUGUCCACAACUCUUAAAUCCCGUCGUAGCCACCA
DNA 1: CAATCTGAATTCCGGTCTCCC
DNA 2: TGGTGGCTACGACGGGATT
B5: GCCAUCC (DNA:RNA)
RNA: B4 RNA with A25G, A27C, C29U, U30C
DNA 1: CAATCTGAATTCCGGTCTCCC
DNA 2: TGGTGGCTACGACGGGATT
B6: CGCUAUU (DNA:RNA)
RNA: B4 RNA with A25C, C26G, A27C, A28U, C29A, C31U
DNA 1: CAATCTGAATTCCGGTCTCCC
DNA 2: TGGTGGCTACGACGGGATT
B7: UAGAUGA (DNA:RNA)
RNA: B1 RNA with U26A, U27G, C28A, A30G, U31A
DNA 1: CAATCTGAATTCCGGTCTCCC
DNA 2: TGGTGGCTACGACGGGATT
B8: UCCUGGG (DNA:RNA)
RNA: B4 RNA with A25U, A27C, A28U, C29G, U30G, C31G
DNA 1: CAATCTGAATTCCGGTCTCCC
DNA 2: TGGTGGCTACGACGGGATT
B9: CUGGGUU (DNA:RNA)
RNA: B1 RNA with U25C, U27G, C28G, U29G, A30U
DNA 1: CAATCTGAATTCCGGTCTCCC
DNA 2: TGGTGGCTACGACGGGATT
B10: UGGUUUU (DNA:RNA)
RNA: B1 RNA with U26G, U27G, C28U, A30U
DNA 1: CAATCTGAATTCCGGTCTCCC
DNA 2: TGGTGGCTACGACGGGATT
B11: UGGGUUU (DNA:RNA)
RNA: B1 RNA with U26G, U27G, C28G, A30U
DNA 1: CAATCTGAATTCCGGTCTCCC
DNA 2: TGGTGGCTACGACGGGATT
B12: UGUUGGG (DNA:RNA)
RNA: B1 RNA with U26G, C28U, U29G, A30G, U31G
DNA 1: CAATCTGAATTCCGGTCTCCC
DNA 2: TGGTGGCTACGACGGGATT
B13: UGCUGGG (DNA:RNA)
RNA: B1 RNA with U26G, U27C, C28U, U29G, A30G, U31G
DNA 1: CAATCTGAATTCCGGTCTCCC
DNA 2: TGGTGGCTACGACGGGATT
B14: UGGGGGG (DNA:RNA)
RNA: B1 RNA with U26G, U27G, C28G, U29G, A30G, U31G
DNA 1: CAATCTGAATTCCGGTCTCCC
DNA 2: TGGTGGCTACGACGGGATT
B15: UGGUUCU (DNA:RNA)
RNA: B1 RNA with U26G, U27G, C28U, A30C
DNA 1: CAATCTGAATTCCGGTCTCCC
DNA 2: TGGTGGCTACGACGGGATT
B16: UGGGUUC (DNA:RNA)
RNA: B4 RNA with A25U, C26G, A27G, A28G, C29U
DNA 1: CAATCTGAATTCCGGTCTCCC
DNA 2: TGGTGGCTACGACGGGATT
B17: CCCCUGG (DNA:RNA)
RNA: B1 RNA with U25C, U26C, U27C, A30G, U31G
DNA 1: CAATCTGAATTCCGGTCTCCC
DNA 2: TGGTGGCTACGACGGGATT
B18: UGGGUUG (DNA:RNA)
RNA: B1 RNA with U26G, U27G, C28G, A30U, U31G
DNA 1: CAATCTGAATTCCGGTCTCCC
DNA 2: TGGTGGCTACGACGGGATT
B19: CUGGUUC (DNA:RNA)
RNA: B4 RNA with A25C, C26U, A27G, A28G, C29U
DNA 1: CAATCTGAATTCCGGTCTCCC
DNA 2: TGGTGGCTACGACGGGATT
B20: AAAUAAA (DNA:RNA)
RNA: B4 RNA with C26A, A28U, C29A, U30A, C31A
DNA 1: CAATCTGAATTCCGGTCTCCC
DNA 2: TGGTGGCTACGACGGGATT
B21: AAAGAGU (DNA:RNA)
RNA: B4 RNA with C26A, A28G, C29A, U30G, C31U
DNA 1: CAATCTGAATTCCGGTCTCCC
DNA 2: TGGTGGCTACGACGGGATT
B22: AGUGGCG (DNA:RNA)
RNA: B4 RNA with C26G, A27U, A28G, C29G, U30C, C31G
DNA 1: CAATCTGAATTCCGGTCTCCC
DNA 2: TGGTGGCTACGACGGGATT
B23: CUCUGUC (DNA:RNA)
RNA: B4 RNA with A25C, C26U, A27C, A28U, C29G
DNA 1: CAATCTGAATTCCGGTCTCCC
DNA 2: TGGTGGCTACGACGGGATT
B24: GUGCGCC (DNA:RNA)
RNA: B1 RNA with U25G, U27G, U29G, A30C, U31C
DNA 1: CAATCTGAATTCCGGTCTCCC
DNA 2: TGGTGGCTACGACGGGATT
B25: CUUACGG (DNA:RNA)
RNA: B4 RNA with A25C, C26U, A27U, U30G, C31G
DNA 1: CAATCTGAATTCCGGTCTCCC
DNA 2: TGGTGGCTACGACGGGATT
B26: UGGUUGC (DNA:RNA)
RNA: B1 RNA with U26G, U27G, C28U, A30G, U31C
DNA 1: CAATCTGAATTCCGGTCTCCC
DNA 2: TGGTGGCTACGACGGGATT
B27: UGGGGUU (DNA:RNA)
RNA: B1 RNA with U26G, U27G, C28G, U29G, A30U
DNA 1: CAATCTGAATTCCGGTCTCCC
DNA 2: TGGTGGCTACGACGGGATT
B28: UGGUUGG (DNA:RNA)
RNA: B1 RNA with U26G, U27G, C28U, A30G, U31G
DNA 1: CAATCTGAATTCCGGTCTCCC
DNA 2: TGGTGGCTACGACGGGATT
B29: CUGGGGU (DNA:RNA)
RNA: B1 RNA with U25C, U27G, C28G, U29G, A30G
DNA 1: CAATCTGAATTCCGGTCTCCC
DNA 2: TGGTGGCTACGACGGGATT
B30: CGGUUGC (DNA:RNA)
RNA: B4 RNA with A25C, C26G, A27G, A28U, C29U, U30G
DNA 1: CAATCTGAATTCCGGTCTCCC
DNA 2: TGGTGGCTACGACGGGATT
B31: UGGGGGU (DNA:RNA)
RNA: B1 RNA with U26G, U27G, C28G, U29G, A30G
DNA 1: CAATCTGAATTCCGGTCTCCC
DNA 2: TGGTGGCTACGACGGGATT

target: T1, RBFOX1 RRM; test: EMSA; HiTS-Eq, 1 nM pool, 10 min; buffer printed only for the single-RNA assays: 10 mM Tris pH 7.5, 150 mM NaCl, 3.4 mM EDTA, 0.001% NP-40, 30 C; settings: tags: His6 N-terminal (pET28a); label: 5' 32P
In short: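 Relative association constants, normalised to the cognate motif, were derived by comparing read counts of each RNA species with those of the control reaction. The RNA sequenced was the free fraction, separated by 8% native PAGE after a 10 min equilibration in 50 µL of 1 nM 5′-radiolabelled RNA (7 randomized nucleotides) with increasing concentrations of purified wild-type or mutant RbFox RRM.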

Binder | binding signal
B1 | 0.00863 KA relative to UGCAUGU
B2 | 0.0208 KA relative to UGCAUGU
B3 | 0.00393 KA relative to UGCAUGU
B4 | 0.00147 KA relative to UGCAUGU
B5 | 0.00701 KA relative to UGCAUGU
B6 | 0.00582 KA relative to UGCAUGU
B7 | 0.0121 KA relative to UGCAUGU
B8 | 0.00619 KA relative to UGCAUGU
B9 | 0.0262 KA relative to UGCAUGU
B10 | 0.0278 KA relative to UGCAUGU
B11 | 0.0379 KA relative to UGCAUGU
B12 | 0.00877 KA relative to UGCAUGU
B13 | 0.0153 KA relative to UGCAUGU
B14 | 0.0192 KA relative to UGCAUGU
B15 | 0.019 KA relative to UGCAUGU
B16 | 0.0352 KA relative to UGCAUGU

Binder | binding signal
B17 | 0.0109 KA relative to UGCAUGU
B18 | 0.0558 KA relative to UGCAUGU
B19 | 0.0321 KA relative to UGCAUGU
B20 | 0.000652 KA relative to UGCAUGU
B21 | 0.00527 KA relative to UGCAUGU
B22 | 0.0184 KA relative to UGCAUGU
B23 | 0.00978 KA relative to UGCAUGU
B24 | 0.0184 KA relative to UGCAUGU
B25 | 0.00764 KA relative to UGCAUGU
B26 | 0.0455 KA relative to UGCAUGU
B27 | 0.036 KA relative to UGCAUGU
B28 | 0.0294 KA relative to UGCAUGU
B29 | 0.018 KA relative to UGCAUGU
B30 | 0.0256 KA relative to UGCAUGU
B31 | 0.0229 KA relative to UGCAUGU
